Our source for the Potency values is PubChem BioAssay (NCATS).

Results filed as inconclusive are left out. Where a call stands in place of a potency, no number is given. Activity calls are given as the source filed them. Calls follow the shape of the dose curve; as a rule, active = well fitted inhibition curve with a large enough effect; inconclusive = small, poorly fitted or top-dose-only effect; inactive = no such curve, though single readings can be large or run the other way.
Potency is read from the fitted curve at half-maximal effect.

Cytochrome P450 3A7 (Homo sapiens), sequence (P24462 whole entry, looked up): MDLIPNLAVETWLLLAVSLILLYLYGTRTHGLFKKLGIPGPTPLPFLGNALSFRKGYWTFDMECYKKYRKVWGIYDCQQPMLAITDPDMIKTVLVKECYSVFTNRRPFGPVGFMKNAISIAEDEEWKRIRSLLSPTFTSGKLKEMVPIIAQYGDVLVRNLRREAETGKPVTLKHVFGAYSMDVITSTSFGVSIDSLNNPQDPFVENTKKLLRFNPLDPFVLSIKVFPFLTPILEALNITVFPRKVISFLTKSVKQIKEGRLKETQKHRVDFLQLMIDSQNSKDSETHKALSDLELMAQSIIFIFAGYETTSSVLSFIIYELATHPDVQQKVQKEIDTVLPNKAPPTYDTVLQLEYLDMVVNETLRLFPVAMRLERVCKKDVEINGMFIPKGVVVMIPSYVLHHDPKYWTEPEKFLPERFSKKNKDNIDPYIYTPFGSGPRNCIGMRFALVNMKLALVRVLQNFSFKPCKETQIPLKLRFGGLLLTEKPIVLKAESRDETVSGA

The target of this test is Cytochrome P450 3A7 (Homo sapiens) (UniProt P24462). Description: Cytochrome P450 family 3 subfamily A member 7 (CYP3A7) small molecule antagonists: luciferase biochemical qHTS assay (AID 1963596). Also: nearly all actives have a fitted effect of over 40% in size. The settings on record: P450-Glo CYP3A7 enzyme luminescence, 1 h; series mostly up to 57.4 µM. From the text:
National Center for Advancing Translational Sciences [NCATS] Assay Overview: Cytochrome P450 (CYP) enzymes are membrane-bound hemeproteins that play a key role in metabolism of drugs and xenobiotics. The CYP3A subfamily is the most abundant, representing 30% of the total adult hepatic CYP content, whereas CYP3A7 is found predominantly in human fetal liver and accounts up to 50% of the total fetal hepatic CYP content. Testing the effect of chemicals on CYP isozymes is useful to minimize the adverse drug reactions and toxicities in the drug development process. Chemicals were tested for their effect on CYP enzyme activities by using P450-Glo (TM) screening systems (Promega Corporation, Madison, WI). These systems provide a luminescent method containing proluciferin substrates and are converted to luciferin products by CYP isozymes. The luciferin products formed are detected with a luciferin detection reagent, and the amount of light produced is proportional to CYP activity. P450-Glo (TM) CYP3A7 screening system (Catalog. No. V8812) was used to detect the compounds that interfere with CYP3A7 activity. The positive control compound used for CYP3A7 assay is ketoconazole (Sigma-Aldrich, St. Louis, MO).
Assay Protocol Summary: Two ul of enzyme-substrate mix was dispensed into medium binding white/solid 1536-well plates (Greiner Bio-One North America Inc., Monroe, NC) using a Flying Reagent Dispenser (FRD, Aurora Discovery, San Diego, CA). Compounds dissolved in DMSO, and positive control (ketoconazole) were transferred to the assay plates at 23 nl using a Pintool station (Wako, San Diego, CA). The assay plates were incubated at room temperature for 10 min. Then 2 ul of NADPH regeneration solution was added to each well of the assay plates using an FRD and incubated at room temperature for 1 h. The reaction was stopped by adding 4 ul of detection reagent using an FRD and after 20 min incubation at room temperature the luminescence signal was measured using a ViewLux plate reader (Perkin Elmer, Shelton, CT). Data were expressed as relative luminescence units.
Background: In qHTS, concentration-response curves come from the screen itself.
As to `CC(C)(C)NCCCNC(=O)c1cccc(Br)c1`, the Potency entry is “inactive”. The entry for `O=C(O)c1ccc(S(=O)(=O)N(Cl)Cl)cc1` is “inactive”; for `O=P(O)(O)OC(CO)CO` it is “inactive”. In the case of `O=C(O)c1cc(=O)c2ccccc2o1`, the Potency result is “inactive”. To `CCC(C)(C)C1CCc2c(sc(NC(=O)c3ccc(Br)cc3)c2C#N)C1` (stereo not given) belongs “inactive”. To `O=C1OC2(c3ccccc31)c1cc(Br)c(O)c(Br)c1Oc1c2cc(Br)c(O)c1Br` belongs 19.5 µM (active); to `Cc1cc(-c2cc(OC(=O)c3ccccc3)ccc2Cl)cc2nnc(Nc3ccc(OCCN4CCCC4)cc3)nc12`, “inactive”; to `O=C1CC[C@@H](C(=O)O)N1`, “inactive”. Turning to `CCOC(CN1CCN(CC(C)C(=O)c2ccccc2)CC1)c1ccccc1` (stereo not given), the Potency result is “inactive”.

Regarding `CCCCOC(=O)CCCCCCCCC(=O)OCCCC`, the Potency entry is “inactive”. As to `CC(=O)NC(Cc1ccccc1)C(=O)O` (stereo not given), the Potency result is “inactive”. The entry for `O=C(O)CC1CCC(c2ccc(-c3ccc4nc(C(=O)NCc5ccc(OC(F)(F)F)cc5)cn4c3)cc2)CC1` (stereo not given) is “inactive”; for `O=C(O)Cc1cn(-c2ccccc2)nc1-c1ccc(Cl)cc1` it is “inactive”. To `Cn1c(NCCN(CCO)CCCc2ccc([N+](=O)[O-])cc2)cc(=O)n(C)c1=O` belongs “inactive”; to `C[C@@H]1CCO[C@H]2Cn3cc(C(=O)NCc4ccc(F)cc4F)c(=O)c(O)c3C(=O)N12`, “inactive”. As for `CNc1c2c(nn1C)CCCC2`, the Potency entry was “inactive”.

Consider `CC(=O)Nc1ccccc1`, for which the Potency entry was “inactive”. Turning to `C[C@H](NCCc1ccc(O)cc1)[C@H](O)c1ccc(O)cc1`, the Potency result is “inactive”. The entry for `O=C(N[C@@H]1CCCc2c1cnn2-c1ccc(F)cc1F)c1ccccn1` is “inactive”; for `c1ccc(-n2cnnn2)cc1` it is “inactive”.

Regarding `C[C@H]1NCc2cc(-c3ccc4c(=O)c(C(=O)O)cn(C5CC5)c4c3OC(F)F)ccc21`, the Potency result was “inactive”. The entry for `CN1CCN(C2=Nc3ccccc3Nc3ccc(O)cc32)CC1` is “inactive”. The entry for `Cn1c([N+](=O)[O-])cnc1COC(N)=O` is “inactive”. With `COc1ccc(C2=N[C@@H](c3ccc(Cl)cc3)[C@@H](c3ccc(Cl)cc3)N2C(=O)N2CCNC(=O)C2)c(OC(C)C)c1`, the Potency result was “inactive”. To `CC1(C)CC1C(=O)NC(=CCCCCSCC(N)C(=O)O)C(=O)O` (stereo not given) belongs “inactive”. Consider `COc1ccc(C(=O)Nc2ccc3oc(-c4ccc(OC)cc4)nc3c2)cc1`, for which the Potency result is “inactive”.

Take `Cn1c(=O)n(-c2ccc(C(C)(C)C#N)cc2)c2c3cc(C#Cc4cccnc4)ccc3ncc21`: the Potency result was “inactive”. Consider `CCCc1nc(C(C)(C)O)c(C(=O)O)n1Cc1ccc(-c2ccccc2-c2nn[nH]n2)cc1`, for which the Potency entry is “inactive”. To `O=c1cc(N2CCN(c3cccc(C(F)(F)F)c3)CC2)[nH]c(=O)n1C1CCCCC1` belongs “inactive”; to `O=C(Nc1ccc(-c2ccnc(Nc3ccc(N4CCOCC4)cc3)n2)cc1)C1CCCN1` (stereo not given), “inactive”. `O=C(O)/C=C/c1ccc(Cn2ccnc2)cc1`: the Potency result was “inactive”. The entry for `O=C(c1ccco1)N1CCNCC1` is “inactive”; for `COc1ccc(-c2n[nH]c3c2cnc2cc(OC)c(OC)cc23)cc1` it is “inactive”; for `OCC=Cc1ccccc1` it is “inactive”. With `CC1(C)[C@@H]2CC[C@@]1(C)C(=O)C2`, the Potency result is “inactive”. The entry for `CC(=O)NS(=O)(=O)c1ccc(N)cc1` is “inactive”; for `N#Cc1cc(C2=Nc3ccc(Br)cc3NC(=O)C2)ccn1` it is “inactive”. The entry for `O=C(O)c1ccccc1NC(=O)N1CCC(c2ccccc2C(F)(F)F)CC1` is “inactive”; for `CC1(C)[C@H](C(=O)O)N2C(=O)C[C@H]2S1(=O)=O` it is “inactive”. The entry for `CCCSc1ccc2nc(NC(=O)OC)[nH]c2c1` is “inactive”.
